Reference: PubChem BioAssay AID1159580 (chemical genetic matrix, 2015)
Values joined by “and” are separate entries in the source; they are usually repeats but may differ in a detail not shown here. Identical values can stand only once. The campaign covered roughly 5,500 compounds. About 2,000 (36%) were called active. Inconclusive results (about 18%) are left out. Cut-off read from the data, not from the text of the source: active = normalized growth mostly below about 0.91 (no sharp cut-off); inconclusive = no clear call, values can overlap the other calls; inactive = mostly above about 0.92. This is one part of the list.

Assay: chemical genetic growth profiling, strain panel (AID 1159580);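 note: tested at 20 µM; growth read once vehicle control cultures reached saturation at 30 °C; 1 = growth at the plate median or of vehicle wells; lower values mean less growth of the strain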
Settings: S. cerevisiae deletion strains, growth OD

Measured: normalized growth

C=CCC1(C(C)CCC)C(=O)N=C(S)NC1=O (stereo unspecified)
inactive: locus YAL013W, strain DEP1, active compounds read low 0.989 | locus YAL021C, strain ccr4, active compounds read low 0.989 | locus YAL026C, strain drs2, active compounds read low 1 | locus YAL030W, strain snc1, active compounds read low 0.984 | locus YBL061C, strain skt5, active compounds read low 0.975 | locus YBR009C, strain hhf1, active compounds read low 1.01 | locus YBR021W, strain FUR4, active compounds read low 0.982 | locus YBR023C, strain chs3, active compounds read low 0.986 | locus YBR171W, strain sec66, active compounds read low 0.949 | locus YBR229C, strain ROT2, active compounds read low 0.994 | locus YBR231C, strain swc5, active compounds read low 0.976 | locus YBR279W, strain paf1, active compounds read low 0.998 | locus YCL011C, strain gbp2, active compounds read low 0.974 | locus YCL016C, strain dcc1, active compounds read low 1 | locus YCL029C, strain bik1, active compounds read low 0.981 | locus YCL061C, strain MRC1, active compounds read low 0.982 | locus YCL069W, strain vba3, active compounds read low 0.99 | locus YCR088W, strain abp1, active compounds read low 0.967 | locus YDL005C, strain med2, active compounds read low 0.937 | locus YDL035C, strain GPR1, active compounds read low 0.985 | locus YDL040C, strain nat1, active compounds read low 0.973 | locus YDL074C, strain BRE1, active compounds read low 1.06 | locus YDL101C, strain DUN1, active compounds read low 0.979 | locus YDL134C, strain PPH21, active compounds read low 0.997 | locus YDL185W, strain tfp1, active compounds read low 0.958 | locus YDL192W, strain arf1, active compounds read low 0.976 | locus YDR001C, strain nth1, active compounds read low 0.949 | locus YDR069C, strain doa4, active compounds read low 0.949 | locus YDR101C, strain arx1, active compounds read low 0.988 | locus YDR137W, strain rgp1, active compounds read low 0.919 | locus YDR150W, strain NUM1, active compounds read low 0.994 | locus YDR159W, strain sac3, active compounds read low 0.952 | locus YDR162C, strain NBP2, active compounds read low 1.01 | locus YDR195W, strain ref2 0.885 | locus YDR297W, strain sur2, active compounds read low 0.983 | locus YDR318W, strain mcm21, active compounds read low 0.986 | locus YDR334W, strain swr1, active compounds read low 0.938 | locus YDR335W, strain msn5, active compounds read low 0.964 | locus YDR388W, active compounds read low 0.986 | locus YDR392W, strain spt3, active compounds read low 1.01 | locus YDR502C, strain sam2, active compounds read low 1 | locus YEL003W, strain gim4, active compounds read low 0.979 | locus YEL037C, strain rad23, active compounds read low 0.974 | locus YEL061C, strain CIN8 (second series), active compounds read low 0.968 | locus YEL061C, strain CIN8, active compounds read low 0.988 | locus YER015W, strain faa2, active compounds read low 0.957 | locus YER016W, strain bim1, active compounds read low 0.987 | locus YER110C, active compounds read low 0.981 | locus YER111C, strain swi4, active compounds read low 0.989 | locus YER155C, strain BEM2 (second series), active compounds read low 0.928 | locus YER155C, strain BEM2, active compounds read low 0.988 | locus YER167W, strain BCK2, active compounds read low 0.961 | locus YFR010W, strain ubp6, active compounds read low 0.952 | locus YGL078C, strain dbp3, active compounds read low 0.986 | locus YGL086W, strain mad1, active compounds read low 0.975 | locus YGL167C, strain pmr1, active compounds read low 0.962 | locus YGL173C, strain kem1, active compounds read low 0.999 | locus YGL227W, strain vid30, active compounds read low 0.954 | locus YGL240W, strain doc1, active compounds read low 0.944 | locus YGL248W, strain PDE1, active compounds read low 1 | locus YGL253W, strain hxk2, active compounds read low 0.969 | locus YGR078C, strain PAC10, active compounds read low 1.02 | locus YGR135W, strain pre9, active compounds read low 1.02 | locus YGR229C, strain SMI1, active compounds read low 1.02 | locus YGR252W, strain gcn5, active compounds read low 1.03 | locus YHR013C, strain ard1, active compounds read low 0.964 | locus YHR027C, strain rpn1, active compounds read low 0.977 | locus YHR030C, strain SLT2, active compounds read low 0.976 and 0.982 | locus YHR079C, strain IRE1 (second series), active compounds read low 0.987 | locus YHR079C, strain IRE1, active compounds read low 0.979 | locus YHR094C, strain hxt1, active compounds read low 0.968 | locus YHR129C, strain ARP1, active compounds read low 1 | locus YHR142W, strain chs7, active compounds read low 0.996 | locus YHR200W, strain rpn10, active compounds read low 0.965 | locus YIL066C, strain RNR3, active compounds read low 0.999 | locus YIL073C, strain SPO22, active compounds read low 0.934 | locus YIL125W, strain kgd1, active compounds read low 0.982 | locus YIR030C, strain dcg1, active compounds read low 0.978 | locus YJL092W, strain hpr5, active compounds read low 0.985 | locus YJL095W, strain BCK1 (second series), active compounds read low 0.975 | locus YJL095W, strain BCK1, active compounds read low 1.07 and 0.994 | locus YJL115W, strain asf1, active compounds read low 0.952 | locus YJL129C, strain trk1, active compounds read low 0.928 | locus YJL134W, strain LCB3, active compounds read low 0.979 | locus YJL154C, strain vps35, active compounds read low 0.965 | locus YJL164C, strain tpk1, active compounds read low 1.01 | locus YJL166W, strain qcr8, active compounds read low 0.969 | locus YJL168C, strain set2, active compounds read low 0.983 | locus YJL187C, strain SWE1 (second series), active compounds read low 1.01 | locus YJR043C, strain POL32, active compounds read low 0.978 | locus YJR066W, strain TOR1, active compounds read low 0.959
